Over roughly 33,000 sequences, “E-score (-0.5 to 0.5)” has its median near -0.032; the highest 2% begin near 0.36. The list comes from a sample in which the highest values are over-represented; it also holds similar and randomly drawn sequences.
target: T1, Sko1 (UniProt Q02100); test: PBM E-score (8-mer binding enrichment) (E-score (-0.5 to 0.5)); higher = stronger / more preferred TF binding; details: protein concentration: 200 nM; construct: GST-full length
T1 sequence: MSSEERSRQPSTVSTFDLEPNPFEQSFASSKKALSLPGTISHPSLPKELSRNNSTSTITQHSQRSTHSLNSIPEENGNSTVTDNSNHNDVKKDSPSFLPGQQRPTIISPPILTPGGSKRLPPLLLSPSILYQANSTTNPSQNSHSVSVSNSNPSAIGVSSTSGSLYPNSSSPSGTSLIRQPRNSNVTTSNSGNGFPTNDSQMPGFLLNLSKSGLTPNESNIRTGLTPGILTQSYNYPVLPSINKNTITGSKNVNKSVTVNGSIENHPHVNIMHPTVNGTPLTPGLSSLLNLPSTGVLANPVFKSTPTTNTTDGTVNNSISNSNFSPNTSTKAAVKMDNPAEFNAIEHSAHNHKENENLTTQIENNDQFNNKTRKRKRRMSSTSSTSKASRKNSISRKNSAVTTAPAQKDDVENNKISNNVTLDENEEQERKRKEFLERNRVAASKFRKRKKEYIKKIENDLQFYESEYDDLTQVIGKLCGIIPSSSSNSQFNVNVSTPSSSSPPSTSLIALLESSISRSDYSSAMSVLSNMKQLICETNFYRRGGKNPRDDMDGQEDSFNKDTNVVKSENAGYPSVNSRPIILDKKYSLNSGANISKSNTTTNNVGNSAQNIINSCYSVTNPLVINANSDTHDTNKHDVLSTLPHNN
Summary of the method: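 GST-tagged yeast TFs (full-length or DNA-binding domain) were made by PURExpress in vitro transcription/translation and applied at about 100-200 nM to universal all-10-mer Agilent arrays. The arrays were made double-stranded by primer extension, on fresh or once-stripped slides. Bound protein was detected with fluorescent anti-GST, and scans were normalised with masliner. Each ungapped eight-base word, pooled with its reverse complement, received an E-score (modified Wilcoxon-Mann-Whitney statistic) from the Universal PBM Analysis Suite.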

| Sequence | PBM E-score |
| --- | --- |
| AGCGTACT | -0.0878 |
| ATACGTTC | 0.374 |
| ATACGCAT | 0.375 |
| AACGACGG | 0.0454 |
| AGTAGTAC | 0.173 |
| GCAATGAC | 0.374 |
| GCGCAACC | -0.162 |
| ATAATATA | 0.268 |
| ATGCGTTA | 0.247 |
| GACGTGAC | 0.432 |
| GGTTTGAC | 0.0235 |
| AACATACT | 0.0365 |
| CTTTGGGC | -0.121 |
| ATACGCGC | 0.188 |
| AAGATTAG | 0.062 |
| AATACGTA | 0.482 |
| AAGTCACT | 0.144 |
| AAGCACGT | 0.389 |
| CACACTAC | 0.0507 |
| AGTACGGA | -0.0994 |
| ACCACAAA | 0.0563 |
| TCTACGCA | 0.32 |
| GTATGCAA | 0.177 |
| CGCGTATC | 0.232 |

| Sequence | PBM E-score |
| --- | --- |
| TACGCATA | 0.368 |
| AAATCCCC | -0.238 |
| CGTCACAC | 0.437 |
| CGCCACAG | -0.198 |
| ACGTTTAG | 0.355 |
| CGTCCGAC | -0.0238 |
| ACGATGAC | 0.336 |
| ACGCCGTC | 0.192 |
| GCGACGCC | -0.0621 |
| ACTACGGC | -0.0407 |
| CTGCGTCA | 0.435 |
| CCGTAATC | 0.111 |
| AAATTACG | 0.439 |
| ACCACAGC | -0.195 |
| CAGTCTTC | -0.187 |
| CAATATTA | 0.264 |
| ACACGCAC | 0.158 |
| GTGGCGTA | 0.325 |
| ACTCGCCT | -0.196 |
| ATCCATGG | -0.237 |
| AGGAGCCC | -0.142 |
| AGTATGAA | 0.0617 |
| CCCCAACC | -0.062 |
| CATAATTC | 0.238 |

| Sequence | PBM E-score |
| --- | --- |
| CATTTAAA | 0.178 |
| ATCCGTAA | 0.0757 |
| ACGTTATC | 0.413 |
| ACCCTGAT | -0.0969 |
| CGTCGAAA | 0.247 |
| GGCGTTAA | -0.0249 |
| GAGAGCCA | -0.118 |
| ACGCCTGA | 0.15 |
| GTAACGAA | 0.216 |
| GGTACGGA | -0.174 |
| TGCGTACA | 0.36 |
| ACAGAGAG | -0.274 |
| GACTCACC | -0.118 |
| CAGTCATA | 0.0103 |
| CTGGTCTC | -0.342 |
| ACCAACTG | -0.0438 |
| ATCACGTA | 0.465 |
| TGACATCA | 0.466 |
| AGAGCACC | -0.328 |
| CTTAATGC | 0.0192 |
| TAACGTGA | 0.274 |
| AACGTAAC | 0.441 |
| ATAACGAC | 0.241 |
| ATACGAAC | 0.256 |

| Sequence | PBM E-score |
| --- | --- |
| AGAACGTC | 0.314 |
| AAATACGA | 0.302 |
| CTAATATA | 0.302 |
| ACACGAGT | -0.0245 |
| CTGCTACA | -0.0447 |
| TATAGAAA | 0.0683 |
| CTACTCAC | 0.168 |
| GAACACAC | -0.0651 |
| ACTCGTCA | 0.404 |
| GAAAATGC | 0.0279 |
| ATCATTAA | 0.239 |
| CCCCACGA | -0.128 |
| ATTCATCG | -0.0686 |
| CGTAATAC | 0.451 |
| ATTTTACC | 0.252 |
| CATTACGA | 0.398 |
| GTGACGAA | 0.446 |
| GTTACGTA | 0.483 |
| GCAGTAGA | -0.0999 |
| GCAGAACC | -0.16 |
| ATGCAAAA | 0.116 |
| CCCTAAAG | -0.213 |

From the supplement of paper PMC3334620
